Dicer processing: inhibitors of Dicer pre-microRNA processing, primary screen, biochemical, cat-ELCCA, chemiluminescence; cat-ELCCA pre-miR-21 Dicer processing; stronger effect = higher value; actives 6% (n = 47,000); Endoribonuclease Dicer (Homo sapiens), Q9UPY3; z-score at 25 µM; in the data active = z-score above about 3, passing the limit was not always enough;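 note: plate controls were vehicle for no effect and no enzyme for full effect; higher signal means more uncleaved substrate so more Dicer inhibition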
* hit, by the source's call. This excerpt belongs to a sample that is enriched for hits.

SMILES | Dicer processing
COc1cc(C(=O)O)cc(Br)c1OC | 0.34
CCOC(=O)C(NC(=O)c1ccccc1Cl)(Nc1ccccn1)C(F)(F)F (centres undefined) | 3.4*
Clc1ccc(Cn2c(-c3cncs3)nc3ccccc32)cc1 | 1.3
O=C(O)/C=C/C(=O)Nc1ccc(C(=O)O)c(O)c1 | 4.7*
N#CC(C(=O)c1ccccc1)=C1SCCCS1 | 1.7
COc1ccc(C2CC(=O)C3=C(C2)NC(C)=C(C(=O)OCC(C)C)C3c2ccc3c(c2)OCO3)cc1 (centres undefined) | -0.15
COc1ccc(S(=O)(=O)N2CCSC2c2ccccc2)cc1 (centres undefined) | 2.1
Cc1nnc(SCc2cc(=O)n3c(nc4ccccc43)[nH]2)s1 | -1.9
Cc1cc(Oc2ccc(=O)n(C)n2)nc(SCC(N)=O)n1 | 0.67
COC(=O)CSc1ncnc2sc3c(c12)CCCC3 | -0.1
COc1ccc(-c2noc(C(C)(C)Oc3ccc(Cl)cc3)n2)cc1OC | 1.5
CCn1c(/C=C/c2cccc(Br)c2)nc2ccccc2c1=O | 0.11
CCNC(=O)CN1C(=O)c2cccc3cccc1c23 | -0.12
COc1c(Cl)cc(Cl)c(OC)c1NC(=O)Nc1cc(C(F)(F)F)cc(C(F)(F)F)c1 | 0.41
O=c1c2ccccc2c(=O)n2n1CC=CC2 | 0.52
CCCCc1c(O)nc(SCCN(CC)CC)n(-c2ccccc2)c1=O | 3.3*
CC1=C(C(=O)OC2CCCCC2)C(c2coc3ccc(C)cc3c2=O)C2=C(CC(C)(C)CC2=O)N1 (centres undefined) | 1.1
CCOC(=O)c1c(N)sc2c1CC(C)(C)NC2(C)C | -0.74
CCOc1ccccc1-c1c(C#N)c(N)nc2c1CCCCC2 | 1.1
N/C(=N\NS(=O)(=O)c1ccccc1C(F)(F)F)c1ccccn1 | 0.57
CCOc1ccccc1C1C(C#N)=C2N=C(N)c3ccccc3N2C2=C1C(=O)CC(C)(C)C2 (centres undefined) | 1.3
O=C(c1nc(SCc2c(Cl)cccc2Cl)n2ccccc12)C(F)(F)F | 1.4
CC1=C(C(=O)Nc2ccccn2)C(c2ccc(Br)cc2)C2=C(CC(C)(C)CC2=O)N1 (centres undefined) | 4.1*
O=C1CSC(=O)N1CCS(=O)(=O)c1ccc(Cl)cc1 | 0.11
O=C1c2cccc3c(Br)ccc(c23)C(=O)N1Cc1ccccc1 | 1.5
SMILES | Dicer processing
Cc1nc(N2CCCCC2)c(C#N)c(C)c1[N+](=O)[O-] | 4.5*
CC(C)CNC(=S)NC(=O)c1csc([N+](=O)[O-])c1 | 1.1
OC1(c2ccc(Cl)cc2)CCN(Cc2cn[nH]c2-c2ccc(F)cc2)CC1 | -0.13
COC(=O)C1=NN(c2ccc(OC)cc2)C2C(=O)N(c3ccc(Br)cc3)C(=O)C12 (centres undefined) | 0.67
Cn1ccnc1SCC(=O)Nc1ccccc1 | 0.15
Cn1c(=O)sn(-c2ccccc2)c1=O | 2.1
Cc1noc(-c2ccccc2)c1NC(=O)Nc1ccc(-c2nc3ccccc3s2)cc1 | -1.9
CCSc1sc(C#N)c2c1C(=O)CC(C)(C)C2 | 3.6*
CCCCN(C1CCS(=O)(=O)C1)S(=O)(=O)c1ccc(Cl)cc1 (centres undefined) | 0.77
Cc1nn(C(C)(C)C)c(NC(=O)c2ccc(Cl)cc2Cl)c1Br | 3.3*
Cc1nnc2c(N3CCC(Cc4ccccc4)CC3)nc3ccccc3n12 | -0.28
COC(=O)c1sc(NC(=O)c2ccc(Cn3cc(Cl)cn3)o2)c(C#N)c1C | -0.87
Cc1cccc(Cl)c1NC(=O)CC#N | 3.9*
C=CCSc1ccc(OCC(F)(F)F)c(C#N)c1OCC(F)(F)F | -0.45
COC(=O)c1sc(=S)n(C)c1C | -0.46
O=C1c2ccccc2C(=O)N1CN(Cc1ccc2c(c1)OCO2)CN1C(=O)c2ccccc2C1=O | -1.2
CCOc1ccc(C2CC(=O)C3=C(C2)NC(C)=C(C(=O)OC)C3c2ccc3c(c2)OCO3)cc1OC (centres undefined) | -1.6
O=C(Nc1ccc(F)cc1)c1sc2ccccc2c1Cl | -0.53
CSc1nc(-c2ccccc2)[nH]c(=O)c1C#N | 0.47
O=C(Nc1ccc(Cl)cc1)N1CCCc2ccccc21 | 4.3*
Cc1ccc2oc3c(c(=O)c2c1)C(c1ccccc1F)N(c1ccccn1)C3=O (centres undefined) | 3.3*
N[C@H](C(=O)O)[C@H](O)C(=O)O | -0.41
COc1ccc(C2CC(=O)C3=C(C2)Nc2ccccc2NC3c2ccccc2OC(C)C)cc1 (centres undefined) | 2.2
CSc1nn(-c2ccccc2)cc1C(N)=S | -0.12
CCc1ccc2[nH]c(C(=O)NCc3cc(Cl)ccc3Cl)cc2c1 | -4.1
SMILES | Dicer processing
Cc1ccc(C(=O)CSc2n[nH]c(-c3ccco3)n2)cc1C | -0.82
Cc1cc(NC(=O)Nc2ccc3c(ccn3C)c2)sn1 | -0.65
CC(C)CC(=O)N1CCN(CC2CC=CCC2)CC1 (centres undefined) | 1.6
CC(C)(C)OC(=O)NCCNC(=S)NC1CCCCCCC1 | -0.24
Cc1ccc(-c2nnc(NCc3ccccc3)c3ccccc23)cc1S(=O)(=O)NCCO | 0.06
Cc1cc2n(n1)C(c1ccc(N3CCOCC3)cc1)Nc1c(C)cccc1-2 (centres undefined) | 3.8*
CN(C)c1nc(OCCOC(=O)c2ccccc2)nc(N(C)C)n1 | -0.46
COc1ccccc1N1CC(C)(C)C(=O)N=C1Sc1ccc(C(F)(F)F)cc1[N+](=O)[O-] | -1.2
CCc1ccc(NC2CC(=O)N(c3ccc(C)cc3Br)C2=O)cc1 (centres undefined) | 3.3*
C/C(=N\NC(=O)c1ccc(Cl)cc1)C1CC1 | 0.29
Cc1c(S(=O)(=O)Nc2ccc(Cl)c(Cl)c2)sc2ccc(Cl)cc12 | 1.9
CC(C)(C)NC(=O)c1cc2ccccc2oc1=O | -1
CC1CCc2c(sc3nnn(CC(=O)N4CCCCC4)c(=O)c23)C1 (centres undefined) | 2
O=C(O)c1ccc2nc(CCc3ccccc3)[nH]c2c1 | -0.38
CCS(=O)(=O)Nc1cc2c(C(=O)O)c(C)n(S(=O)(=O)CC)c2cc1OC | -2
Cn1nc(-c2ccccc2)cc1NC(=O)c1ccccc1C(=O)O | 0.06
CC(C)CNC1CC(=O)N(c2ccccc2)C1=O (centres undefined) | -0.94
CSc1nn2c(=O)c(Cc3ccccc3)nnc2s1 | 3.2*
Cc1ccc(NC2=CC(=O)CC(C)(C)C2)cc1C | 3.5*
OC(CN1CCCCC1)Cn1ccc2ccccc21 (centres undefined) | -0.29
COc1ccc(/C=C/c2nc(-c3ccccc3O)n[nH]2)cc1 | 26*
Cc1ccc(I)c(C(=O)OCC(=O)c2ccc(Br)cc2)c1 | 1.2
CC(=O)c1ccccc1OC(=O)c1ccccc1Cl | 1.1
COc1cccc(C(=O)OCC(=O)c2ccc(Br)cc2)c1 | 5.9*
O=C(Oc1cc(=O)n(-c2ccccc2)c2ccccc12)c1ccccc1 | -0.16
SMILES | Dicer processing
COc1ccc(-c2cnnn2-c2ccc(N)cc2)cc1 | 0.81
CC(=O)Nc1ccc(-n2sc3c(c2=S)-c2cccc(C)c2NC3(C)C)cc1 | 7.9
O=S(=O)(NCC1COc2ccccc2O1)c1ccc(S(=O)(=O)c2ccccc2)s1 (centres undefined) | -0.69
N#C/C(=C\c1c(Cl)cccc1Cl)S(=O)(=O)c1cccs1 | -0.95
CCOCCOC(=O)C1=C(C)NC2=C(C(=O)CCC2)C1c1ccc(OC)c(Br)c1 (centres undefined) | -0.34
O=C(CSc1nnc2ccccn12)Nc1ccc(Cl)cc1 | 0.1
Clc1cccc(-c2nc(-c3cccnc3)no2)c1 | -0.16
CCOC(=O)c1cnn(-c2ccc(Cl)cc2)c1C(F)(F)F | -0.46
COc1ccc(NC(=O)Nc2nnc(C3CC3)s2)cc1OC1CCCC1 | 6.5*
CSc1sc(-c2ccnc(SCc3c(Cl)cccc3Cl)n2)c2c1C(=O)CCC2 | 3.5*
CC(C)(C)c1ccc(-c2nnc(NC(=O)C(Cl)(Cl)Cl)s2)cc1 | -0.32

Screening results from PubChem BioAssay.
